Assay results reported in PubChem BioAssay AID1304 (The Scripps Research Institute Molecular Screening Center, 2008).
Screen size: about 220,000 compounds; about 800 (0.36%) were called active. Cut-off read from the data, not from the text of the source: active = activation above about 33% (passing the limit was not always enough); inactive = the rest. For the sample, actives were picked, then their nearest neighbours and some compounds at random.

biological target: Neuropeptide Y receptor type 1 (Homo sapiens) (UniProt P25929); experiment: activation enhancers of human NPY-Y1 – cell-based, primary screen (AID 1304); conditions: NPY-Y1 expressing cells, potentiator/agonist activation; at 3.6 µM; stronger effect = higher value;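 note: cells stimulated with NPY at EC10 then isoproterenol at EC100; 0% = low agonist plus stimulus and 100% = saturating agonist plus stimulus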
Sequence (P25929 whole entry, looked up): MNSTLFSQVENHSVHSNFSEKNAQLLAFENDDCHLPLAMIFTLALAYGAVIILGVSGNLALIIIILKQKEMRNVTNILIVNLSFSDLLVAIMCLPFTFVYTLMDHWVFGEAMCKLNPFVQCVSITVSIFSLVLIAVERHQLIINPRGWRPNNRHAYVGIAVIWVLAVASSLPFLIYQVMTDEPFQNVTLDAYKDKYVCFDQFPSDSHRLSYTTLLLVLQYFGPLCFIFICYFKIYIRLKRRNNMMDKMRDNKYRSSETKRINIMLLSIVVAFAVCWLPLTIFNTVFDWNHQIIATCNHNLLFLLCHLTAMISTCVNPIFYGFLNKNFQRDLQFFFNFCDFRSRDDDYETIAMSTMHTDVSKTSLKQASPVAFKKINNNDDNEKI

| SMILES | activation |
| --- | --- |
| CCOC(=O)/C(N=Nc1cc(C(=O)O)cc(C(=O)O)c1)=C(\O)CCl | -8% (inactive) |
| CCc1ccc2nc(Nc3ncc(C(C)=O)c(C)n3)nc(C)c2c1 | 9.28% (inactive) |
| CCC(CC)C(=O)N1CCN(c2cccc(C)c2C)CC1 | -14.7% (inactive) |
| COc1cc(N2C(=O)CC3(CCCC3)CC2=O)cc(OC)c1OC | -14.9% (inactive) |
| CCn1c2ccccc2c2cc(NC(=O)CNC)ccc21 | -3.25% (inactive) |
| NC(=O)C1(N2CCCCC2)CCN(C(=S)Nc2ccc(Cl)cc2)CC1 | -0.45% (inactive) |
| O=C(NC(=S)N1CCc2ccccc21)c1ccco1 | 5.18% (inactive) |
| CC(C)(C)NC(=O)Cn1c(SCC(=O)Nc2nccs2)nc2ccccc21 | -9.44% (inactive) |
| O=S1(=O)C=C(SCCN2CCCC2)c2ccccc21 | 19% (inactive) |
| C=CCNC(=O)/C=C/c1ccc(C(C)C)cc1 | 9.4% (inactive) |
| OC(COCC1COc2ccccc2O1)CN1CCN(c2ccc(F)cc2)CC1 (configuration not stated) | 74.5% (active) |
| COc1ccc(C(=O)Nc2ccc(-n3nncc3C(C)(C)C)cc2)cc1 | 1.57% (inactive) |
| CCCCCCCCCCCCN1C(=O)CSC1c1cccnc1 (configuration not stated) | 5.01% (inactive) |
| CCOC(=O)C1CCN(C(=O)Nc2ccc(C)c(Cl)c2)CC1 | 2.62% (inactive) |
| COc1ccccc1NC(=O)/C=C/C(=O)O | -17.3% (inactive) |
| CCOc1ccc(NC(=O)CCC(=O)N/N=C/c2ccc([N+](=O)[O-])s2)cc1 | 19.1% (inactive) |
| C#CCOCCOCCOCCNc1nc(N2CCN(C(=O)[C@H](CCCCN)n3cc([C@@H](N)C(C)CC)nn3)CC2)nc(N2CCN(C(=O)[C@H](Cc3ccc(O)cc3)n3cc([C@@H](N)C(C)CC)nn3)CC2)n1 (some centres not stated) | 111% (active) |
| Cc1ccccc1NCC(=O)N/N=C\c1ccc([N+](=O)[O-])s1 | 39.4% (active) |
| CC(=O)c1ccc(NC(=O)C2CC(=O)Nc3nc4ccccc4n32)cc1 (configuration not stated) | 46.6% (active) |
| Cc1ccccc1OCC(O)CN1CCN(c2ccccn2)CC1 (configuration not stated) | 29.6% (inactive) |
| COCCCNC(=S)N1CCCC(c2nc3cc(C)c(C)cc3[nH]2)C1 (configuration not stated) | 8.07% (inactive) |

| SMILES | activation |
| --- | --- |
| CCCCNC(=O)Nc1c(C)cc(SC#N)cc1C | -6.72% (inactive) |
| Cc1ccc(N(CC(=O)Nc2cccc(N(C)S(C)(=O)=O)c2)S(C)(=O)=O)cc1 | 25.3% (inactive) |
| CC(=O)Nc1ccc(S(=O)(=O)NCCc2ccccc2)cc1 | -20.2% (inactive) |
| Cc1ccccc1Nc1c(-c2ccccc2)nc2ncccn12 | 46.3% (inactive) |
| CCOC(=O)c1[nH]ncc1CN1CCCC(C(=O)c2ccc(OC)cc2C)C1 (configuration not stated) | -0.54% (inactive) |
| C/C(=N\NC(=O)NC1CCCCC1)c1ccc(OC(F)F)cc1OC(F)F | -17% (inactive) |
| NC(=O)C1(N2CCCCC2)CCN(C(=O)c2ccc(C#Cc3ccccc3)o2)CC1 | 62.8% (active) |
| CCOc1ccc(/C=N/OCC(=O)NCc2cccs2)cc1 | -0.95% (inactive) |
| Nc1nc(SCC(=O)NNc2c(Cl)cc(Cl)cc2Cl)n[nH]1 | 3.91% (inactive) |
| COc1cc(C(=O)Nc2cc(C(F)(F)F)ccc2N2CCOCC2)ccc1O | -20.3% (inactive) |
| Cc1ccc(NC(=O)CC(=O)Nc2ccc(C)cc2)cc1 | -0.47% (inactive) |
| Nc1nc(O)c(CC(=O)O)s1 | -3.67% (inactive) |
| Cc1nccn1CCC1CCCCN1C(=O)CCc1nnc(-c2ccsc2)o1 (configuration not stated) | 5.94% (inactive) |
| Cc1cccc(OCC(O)CN2CCN(CCN3C(=O)c4cccc5cccc(c45)C3=O)CC2)c1C (configuration not stated) | 38.1% (active) |
| S=c1[nH]nc(-c2cc(-c3ccccc3)n[nH]2)n1/N=C/c1c2ccccc2cc2ccccc12 | 6.62% (inactive) |
| Cc1ccc(NC(=O)Nc2cccc(C(F)(F)F)c2)nc1 | 1.1% (inactive) |
| Cc1ccc(NC(=O)CCOc2ccccc2)cc1S(=O)(=O)Nc1ccccc1Cl | 21.9% (inactive) |
| Cc1ccccc1-n1nnc2c(=O)oc3ccccc3c21 | 65.8% (active) |
| CN(C)NC(=O)C(NC(=O)c1ccc(N)cc1)C12CC3CC(CC(C3)C1)C2 (configuration not stated) | 5.39% (inactive) |
| CC1(C)CC(=O)C=C(N2CCOCC2)C1 | 11.6% (inactive) |
| Cc1coc2c(O)cc3c(c12)OC1(N2CCCCC2)C(=O)NCCCC31 (configuration not stated) | 90.8% (active) |

| SMILES | activation |
| --- | --- |
| Cc1cc(C)nc(NC(=O)Nc2ccccc2C(F)(F)F)n1 | -11.5% (inactive) |
| CC(=O)c1sc(NC(=O)c2ccc(C)cc2)nc1C | 5.15% (inactive) |
| O=C(c1cc(COc2c(F)cccc2F)on1)N1CCSCC1 | 3.08% (inactive) |
| CSc1ccccc1C(=O)NCc1ccccc1 | 1.48% (inactive) |
| O=c1c(/C=N/O)coc2ccc(Cl)cc12 | 19.5% (inactive) |
| COC(=O)c1sccc1NC(=S)Nc1ccc(C)cc1 | -0.64% (inactive) |
| COc1ccc(CCn2ccc(O)c(Cc3ccc(Cl)cc3Cl)c2=O)cc1OC | -7.77% (inactive) |
| CCOC(=O)C1(S(=O)(=O)c2ccccc2)CCN(Cc2ccccc2)CC1 | 3.32% (inactive) |
| COC(=O)c1sc(-c2ccc(C(C)(C)C)cc2)cc1NC(=O)/C=C/C(=O)O | 51.4% (active) |
| CCOC(=O)CN(C(=O)COc1nc(-c2ccccc2)cc(C)c1C#N)c1ccc(F)cc1 | -29.2% (inactive) |
| COc1ccccc1C(c1nnnn1C(C)(C)C)N1CCN(Cc2ccccc2)CC1 (configuration not stated) | -17.5% (inactive) |
| Cc1nn2c(NCCN(C)C)c3c(nc2c1-c1ccccc1)CCC3 | 22.6% (inactive) |
| Cc1noc(COc2ccccc2OCc2onc(C)c2Cl)c1Cl | -31.2% (inactive) |
| CO/N=C/c1cn(-c2ccc(Cl)cc2)nn1 | -2.97% (inactive) |
| CCOC(=O)C1(CC2CCCCO2)CCN(Cc2nc(-c3cccs3)oc2C)CC1 (configuration not stated) | 1.86% (inactive) |
| CC(C)(C)N(Cc1ccccc1)C(=O)COC(=O)CCc1c[nH]c2ccccc12 | -4.21% (inactive) |
| CN(c1ccccc1)S(=O)(=O)c1ccc(Cl)c(C(=O)OCC(=O)NCc2ccco2)c1 | 16.8% (inactive) |
| O=C1/C(=C/c2coc3ccc(O)cc3c2=O)SC(=S)N1c1ccccc1 | 47% (active) |
| OCC1(CCc2ccccc2)CCN(Cc2ccc3nsnc3c2)CC1 | -0.79% (inactive) |
| O=C(c1cccs1)N1CCN(C(=O)N2CCOCC2)CC1 | 112% (active) |
| COc1ccc(C(=O)OCC(=O)NC(=O)CCSc2ccccc2)cc1 | -33.3% (inactive) |

| SMILES | activation |
| --- | --- |
| COc1ccc2[nH]c(=S)cc(C)c2c1 | -18.7% (inactive) |
| O=C(CN1CCN(c2ccc(O)cc2)CC1)Nc1cc(S(=O)(=O)N2CCOCC2)ccc1Cl | -5.24% (inactive) |
| Cc1coc2cc3oc(=O)c(CCC(=O)O)c(C)c3cc12 | -7.91% (inactive) |
| CC(=O)N(CCCN(C)C)c1nc2ccc(C)cc2s1 | -7.71% (inactive) |
| O=c1oc(-c2ccco2)nc2sc3c(c12)CCCCC3 | 9.25% (inactive) |
| O=C(Nc1ccc(Cl)cn1)c1ccc2c(c1)OCCO2 | -6.11% (inactive) |
| COc1ccc2[nH]c3ccc(OC)cc3c2c1 | 64.7% (active) |
| CC(C)(C)NC(=O)COc1ccc(CNc2ccc3[nH]c(=O)[nH]c3c2)cc1 | 2.35% (inactive) |
| O=C1c2cccc3cccc(c23)N1CN1CCN(c2ccccn2)CC1 | 11.2% (inactive) |
| O=C(O)C1C2C=CC(O2)C1C(=O)NCCc1cccc(Cl)c1 (configuration not stated) | 1.36% (inactive) |
| CCc1cc(-c2n[nH]c(=S)n2CC(C)C)cs1 | -23.7% (inactive) |
| CC(O)CNCCOc1cccc(Oc2ccccc2)c1 (configuration not stated) | -10% (inactive) |
| O=C(Cc1cccc2ccccc12)NNC(=O)Nc1ccc(Cl)cc1 | 5.16% (inactive) |
| CCCCCCCCc1c(O)nc(-n2[nH]c(C)c(CCO)c2=O)[nH]c1=O | 11.5% (inactive) |
| COC(=O)c1ccc(NC(=O)Nc2ccc(C)cc2)cc1 | 101% (active) |
| Cn1nc(C(F)(F)F)cc1C(=O)O | -6.07% (inactive) |
| O=S(=O)(Nc1ccccn1)c1cccc(S(=O)(=O)c2ccc(Cl)cc2)c1 | -10.4% (inactive) |
| CCc1nnc(NC(=O)CCN(c2ccc(C)cc2)S(=O)(=O)c2ccccc2)s1 | 1.52% (inactive) |
| CCCOCC(O)CC(CC)C(=O)NNC(=S)Nc1ccccc1 (configuration not stated) | -8.03% (inactive) |
